Test results as given in the supplement of paper PMC6555819.

System: VDR:RXRa (NR concentration 270 nM, RXRa partner concentration 90 nM)
Test: PBM binding z-score (relative to random genomic background probes); higher = stronger binding; sequences stand for … in GC…GCGATTGACAGCGTAGAATGAAGG
Method: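 Protein-binding microarray (Agilent 4x180K custom design, double-stranded 60-nt probes: 5' GC cap, 34-nt variable region, 24-nt constant primer region; full probe sequence given). Purified or IVT nuclear receptor:RXRα heterodimers (3:1 NR:RXRα, mostly 270:90 nM) or homodimers were incubated for 1 h in PBS with 2% milk and no ligand, then detected with Alexa488 antibodies. Fluorescence from o1-orientation probes (~5 replicates averaged) was converted to z-scores against 500 random hg19 background probes. Variable regions are seed direct-repeat (DR0–DR5) sites, all their single-nucleotide variants and half-site ablations.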

| Sequence | PBM binding z-score |
| --- | --- |
| AGAATGAGGTTAAGATCAGGGCAACAGAATACAT | 2.23 |
| TTACCAAGGTGAAGGTCGTTAATCCCTCTGTAGA | 1.16 |
| GCTAACGGGTCAAAGGTTATAGCATGAATAGAAT | 4.9 |
| ACAGACAGGTAATGAAGGTAACTCAGGCTATCAT | 0.244 |
| TAGCCTAGGTCATGCGGGCCAGTGTAGTGTCGGC | 2.74 |
| CCTTACGGGTCAAGGTTAGAGCACGGGTGGTACG | 3.08 |
| GCAGACAGGTGAAACGCAGGTAACTAAGGGTGGC | -0.407 |
| TCTTGTAGATCAAGCAGGTTAAGAGAGCCTGAGT | 0.331 |
| CCTACTGGGCCATCCGGTCATTGATATCAACGTT | 0.0642 |
| ATATGTAGGTTACATCCGGATCATTCAGGCTATG | 0.945 |
| TCATATAGGTAAAGGTGAAAGTTGAACGATATGA | 1.58 |
| CCTACTGGGCCATGCAGAGGTCATTGATCATATG | 3.86 |
| TCTTGTAGATCAAGCAGGTTAAGAATGCCTGAGT | 0.48 |
| TCTTGTGGATCAACAGGAGGTTAAGAAAGATCGA | 0.329 |
| TATACAGGGTCAAATGCCAGAGTACGAATGTCGA | 4.82 |
| ACAGACAGCTGAGTGAAGGTAACTCAGCTGGACG | -0.322 |
| ATCTCTAGGTAACCAAGATCAGTGAATGCCGAAC | 0.294 |
| TCTCGGAGGACACGAAGGTCAGAGCCTTCCAGAG | 2.42 |
| CAGCCTAGGTCAGGGCCAGTGTAGGAGGAACGTT | 0.257 |
| CCGGCTGGGGCAGAAAGGTTACCATACCATCCGG | 0.63 |

| Sequence | PBM binding z-score |
| --- | --- |
| TAGCCTATGTCATTCAGGGGCCAGTATAGAAAGC | -0.286 |
| TCTTGTAGATCAACAGGAGTTTAAGAAAGATCGA | 0.517 |
| CGAACTAGGTCAAAACAGGACAGTGAAGGATGAT | 1.99 |
| ATCACTAGGTAACAAGTTCAGTGAAAGAGAGGAC | 1.6 |
| ATCGAAAGGTCGACGAGGTGAGTTTACACCGTTT | 5.25 |
| ACTTACGGGTCAACGAGGTTATAGCACGCGTATA | 7.63 |
| CCGACTGGGGCAAGGTTACTATAACGCACAGCCA | 0.0885 |
| ATACCAAGGTGATCGGGAGGTCGTTGATACTAAC | 2.58 |
| GCTTGCAGGCCATTTGGGTCACTCAATGACGGGC | 1.08 |
| CTACCAAGGTGAACTAGGTCGTTGATTACTATTC | 3.56 |
| CCTACTGGGCCATCAGGTCATTTATATCAACGTT | 1.65 |
| CAAACTCGGTCACGAAAGGTCAAAGTCGAATGAC | 5.86 |
| TCTTGTAGATCAAAGGTTAAGAATGCCGAAGCCT | 1.7 |
| CCGACTAGGGCAAGGTTACCATAACGCACAGCCA | 0.178 |
| CGAACTAGGTCATTGACCGGACAGTGAATAGTAA | 1.96 |
| AGACCAAGGTGATCGTGAGGTCGTTGATACTAAC | 3.12 |
| ATTGAAAGGTCGAAGGTGAGTATACCCACCCGAA | 3.13 |
| TCATATACGTAAACAGGTGAAAGTCCGTAAGTTA | 1.38 |
| CGAACCAGGTCATTGACAGGACAGTGAATAGTAA | 2.85 |
| ATCGAAAGGTCGTGAGGTGAGTAAACAGAAAGGC | 3.3 |
